The term AC50 denotes the concentration at which the activity in the assay is half-maximal.

Assay [1] addresses Transcription factor E2F1 (Homo sapiens) (UniProt Q01094). As to the kind of experiment: ATG_E2F_CIS: Attagene CIS-FACTORIAL HepG2 Assay for human E2F Transcription Factor 1 (AID 2282935). The note with it: HepG2 Attagene cis-reporter, E2F reporter RNA transcripts; actives raise or lower the signal. Put shortly:
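HepG2 cells transiently transfected with multiplexed cis-element reporter units, dosed for 24 h. Reporter mRNA measured by RT-PCR, 6-FAM primer-extension labeling, HpaI digestion and capillary electrophoresis; bidirectional fit versus DMSO baseline.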

Assay [2] can be described thus: ATG_E_Box_CIS: Attagene CIS-FACTORIAL HepG2 Assay for human Enhancer Box (E-box) (AID 2282936). Particulars: HepG2 E-box cis-reporter transcription, actives raise or lower the signal. The gist of the method:
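HepG2 cells transiently transfected with multiplexed cis-element reporter units sensing endogenous transcription factor activity; 24 h compound exposure. Reporter mRNA measured by RT-PCR, 6-FAM primer extension, HpaI digestion and capillary electrophoresis; bidirectional fit versus DMSO.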

A short description of assay [3]: ATG_M_61_CIS: Attagene CIS-FACTORIAL HepG2 Assay for M61 Transcription Factor (Internal Marker) (AID 2282937). Particulars: HepG2 Attagene CIS-FACTORIAL M61 internal marker reporter; actives raise or lower the signal. Put shortly:
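Cells were transfected with reporter units under cis-regulatory promoters, treated with chemicals for 24 h, then lysed for RNA. Reporter transcripts were quantified by RT-PCR and capillary electrophoresis, and activity was fitted bidirectionally against DMSO.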

Assay [4] in a line: ATG_EGR_CIS: Attagene CIS-FACTORIAL HepG2 Assay for human Early Growth Response 1 (EGR1) (AID 2282938). Particulars: HepG2 Attagene CIS-FACTORIAL EGR reporter mRNA; actives raise or lower the signal. Put shortly: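 Endogenous TF activity in HepG2 liver cells was gauged through cis-promoter reporter constructs transiently transfected. After 24 h dosing, reporter mRNA was quantified by RT-PCR and capillary electrophoresis, and curves fitted in both directions versus DMSO.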

Assay [5] is described as follows: ATG_M_19_CIS: Attagene CIS-FACTORIAL HepG2 Assay for M19 Transcription Factor (Internal Marker) (AID 2282939). Particulars: HepG2 Attagene CIS-FACTORIAL M19 internal marker reporter; actives raise or lower the signal. Put shortly:
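Signals come from fluorescence of labelled reporter-specific PCR fragments resolved by capillary electrophoresis, following 24 h treatment of HepG2 cells transfected with cis-promoter reporter units; activity was fitted in both directions relative to DMSO.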

The nature of assay [6]: ATG_ERE_CIS: Attagene CIS-FACTORIAL HepG2 Assay for Estrogen Response Element (ERE) (AID 2282940). The note with it: HepG2 ERE cis-reporter, Attagene RNA transcript; actives raise or lower the signal. The gist of the method: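 Fluorescence of capillary-separated, FAM-labelled reporter cDNA fragments indicates reporter mRNA levels in HepG2 cells exposed to chemicals for 24 h. Transient transfection with cis-regulated units; data fitted in both directions against DMSO.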

Assay [7] is described as follows: ATG_Ets_CIS: Attagene CIS-FACTORIAL HepG2 Assay for human Erythroblast Transformation Specific (ETS) (AID 2282941). Particulars: HepG2 ETS cis-reporter transcription, actives raise or lower the signal. The gist of the method:
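Steps: transfect HepG2 with multiple reporter units; treat compound 24 h; isolate RNA, DNase-treat, reverse-transcribe; PCR-amplify, label with 6-FAM, digest with HpaI; separate by capillary electrophoresis. Activity fitted both directions versus DMSO.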

Assay [8] concerns the target Hepatocyte nuclear factor 3-beta (Homo sapiens) (UniProt Q9Y261). As to the kind of experiment: ATG_FoxA2_CIS: Attagene CIS-FACTORIAL HepG2 Assay for human Forkhead box A2 (FOXA2) (AID 2282942). Particulars: HepG2 cis-reporter transcription factor activity, 24 h; actives raise or lower the signal. Put shortly:
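Endogenous transcription factor activity was read in HepG2 cells carrying transiently transfected cis-promoter reporter units. After 24 h dosing, reporter mRNA was quantified by RT-PCR and capillary electrophoresis, and values fitted bidirectionally versus DMSO.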

The nature of assay [9]: ATG_FoxO_CIS: Attagene CIS-FACTORIAL HepG2 Assay for human Forkhead box O (FoxO) (AID 2282943). The note with it: HepG2 Attagene cis-reporter, FoxO element, mRNA; actives raise or lower the signal. The gist of the method:
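24 h chemical exposure, HepG2 with transient cis-MRTU transfection. RNA extraction, oligo(dT) RT, reporter-specific PCR, primer-extension labelling, HpaI digestion, CE fragment analysis; bidirectional fit, DMSO baseline.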

Assay [10] can be described thus: ATG_GATA_CIS: Attagene CIS-FACTORIAL HepG2 Assay for human GATA Binding Protein (AID 2282944). Particulars: HepG2 GATA cis-element reporter, Attagene multiplex mRNA; actives raise or lower the signal. The gist of the method:
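After transfecting HepG2 cells with multiple cis-regulated reporter units, chemicals are dosed for 24 h; isolated RNA undergoes RT-PCR and fluorescent labeling before capillary electrophoresis, with activity expressed against DMSO.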

Each structure is given as a SMILES string. A structure can be active in one record and inactive in another. Activity calls are given as the source filed them. How the source made its calls: active means hit-call score of the fitted dose curve at least 0.9, where 1 is the maximum; inactive means score below 0.9.

Chain of Transcription factor E2F1 (Homo sapiens) (Q01094 whole entry, looked up): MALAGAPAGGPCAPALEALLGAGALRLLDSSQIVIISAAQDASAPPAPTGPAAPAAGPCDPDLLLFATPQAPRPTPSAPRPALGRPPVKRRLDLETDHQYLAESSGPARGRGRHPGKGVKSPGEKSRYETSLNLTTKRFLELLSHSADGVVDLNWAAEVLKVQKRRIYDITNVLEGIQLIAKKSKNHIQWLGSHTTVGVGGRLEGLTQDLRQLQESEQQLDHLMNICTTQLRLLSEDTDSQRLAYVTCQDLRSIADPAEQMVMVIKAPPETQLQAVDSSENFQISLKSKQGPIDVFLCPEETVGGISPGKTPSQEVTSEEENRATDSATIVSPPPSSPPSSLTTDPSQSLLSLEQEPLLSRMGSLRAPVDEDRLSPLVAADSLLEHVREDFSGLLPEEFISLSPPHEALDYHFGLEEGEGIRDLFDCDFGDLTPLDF
Chain of Hepatocyte nuclear factor 3-beta (Homo sapiens) (Q9Y261 whole entry, looked up): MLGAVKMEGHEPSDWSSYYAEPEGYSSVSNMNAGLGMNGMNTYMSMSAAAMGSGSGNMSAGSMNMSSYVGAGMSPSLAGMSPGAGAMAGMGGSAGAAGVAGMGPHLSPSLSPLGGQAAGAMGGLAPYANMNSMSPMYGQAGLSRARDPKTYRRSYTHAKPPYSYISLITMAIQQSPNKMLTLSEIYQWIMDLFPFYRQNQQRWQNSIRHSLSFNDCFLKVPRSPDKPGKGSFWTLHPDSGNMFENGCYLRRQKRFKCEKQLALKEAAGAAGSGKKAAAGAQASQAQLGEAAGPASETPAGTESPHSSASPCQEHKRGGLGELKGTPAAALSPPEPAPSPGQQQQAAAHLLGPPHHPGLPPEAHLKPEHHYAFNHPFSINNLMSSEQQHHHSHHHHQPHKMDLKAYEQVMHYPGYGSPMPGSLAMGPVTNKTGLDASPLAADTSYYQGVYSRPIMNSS

As to `CCOC1Oc2ccc(OS(C)(=O)=O)cc2C1(C)C` (stereo unspecified), the outcome in [1], in [2], in assay [3], in assay [4], in assay [5] and in [6] was inactive. Further, the compound was called inactive in [7], in assay [8], in assay [9] and in [10].
With `CCN(CC)C(=O)SCc1ccc(Cl)cc1`, the outcome in assay [1], in assay [2], in [3], in assay [5], in assay [6] and in [7] was inactive. The compound was called inactive in assay [8], in [9] and in assay [10]. In addition, in assay [4], the AC50 was 23.5 µM (active).
As to `COC(=O)c1ccccc1S(=O)(=O)NC(=O)Nc1nc(C)nc(OC)n1`, the result in [1], in [2], in assay [3], in [4], in [5] and in assay [7] was inactive. For the same compound, the compound was called inactive in assay [8], in assay [9] and in assay [10]. Moreover, in assay [9], the AC50 was 75.5 µM (active).
In the case of `O=S1OCC2C(CO1)C1(Cl)C(Cl)=C(Cl)C2(Cl)C1(Cl)Cl` (stereo unspecified), the compound was called inactive in assay [1], in assay [2], in assay [3], in [4], in assay [5] and in assay [7]. Besides, the result in assay [8], in assay [9] and in [10] was inactive. In [6], the AC50 is 1.72 µM (active).
In the case of `Cc1[nH]c(=O)n(C(C)(C)C)c(=O)c1Cl`, the compound was called inactive in [1], in assay [2], in assay [3], in assay [4], in assay [5] and in assay [6]. Further, the compound was called inactive in assay [7], in assay [8], in [9] and in assay [10].
As to `CCS(=O)(=O)c1cccnc1S(=O)(=O)NC(=O)Nc1nc(OC)cc(OC)n1`, the result in [1], in assay [2], in [3], in [4], in [5] and in assay [7] was inactive. Further, the outcome in assay [8], in assay [9] and in assay [10] was inactive.
On to `CCCN(CCOc1c(Cl)cc(Cl)cc1Cl)C(=O)n1ccnc1`, for which the compound was classed as inactive in [1], in [2], in assay [3], in assay [4], in assay [5] and in [7]. For the same compound, the compound was called inactive in [8], in assay [9] and in [10].
Take `OCCOc1ccccc1`: the compound was called inactive in [1], in assay [2], in assay [3], in assay [4], in assay [5] and in assay [6]. Also, the call in assay [7], in assay [8], in assay [9] and in assay [10] was inactive.
For `N#Cc1c(Cl)c(Cl)c(Cl)c(C#N)c1Cl`, the result in assay [1], in [2], in [3], in [4], in assay [5] and in assay [6] was inactive. Also, the outcome in [7], in [8], in assay [9] and in assay [10] was inactive.
With `O=C(O)COc1ccc(Cl)cc1Cl`, the call in assay [1], in assay [2], in [3], in assay [4], in assay [5] and in [7] was inactive. In addition, the result in assay [8], in [9] and in assay [10] was inactive.
On to `O=C(Nc1ccccc1)Nc1cnns1`, for which the compound was called inactive in [1], in assay [2], in assay [3], in assay [5], in assay [6] and in assay [7]. Further, the compound was called inactive in [8], in assay [9] and in [10]. The half-maximal activity concentration (AC50) in assay [4] is 90.3 µM (active).
Consider `CCOc1nc(NC)nc(NC(=O)NS(=O)(=O)c2ccccc2C(=O)OC)n1`, for which the call in assay [1], in [2], in assay [3], in assay [4], in assay [5] and in [6] was inactive. The compound was classed as inactive in assay [7], in [8], in assay [9] and in assay [10].
As for `Clc1ccccc1-c1nnc(-c2ccccc2Cl)nn1`, the outcome in [1], in [2], in assay [3], in assay [4], in assay [5] and in [6] was inactive. Moreover, the compound was called inactive in [7], in assay [8], in [9] and in assay [10].
Regarding `O=C(O)CCCOc1ccc(Cl)cc1Cl`, the result in [1], in [2], in assay [3], in [4], in [5] and in [7] was inactive. The outcome in [8], in assay [9] and in [10] was inactive.

Source of the values: PubChem BioAssay (EPA / NIEHS).
